Results filed as inconclusive are left out. Activity calls are given as the source filed them. Unless noted, the call rests on the fitted dose curve; in most records, active means well fitted curve in the direction sought with a large enough effect in the repeat runs; inconclusive means weak or mixed curves; inactive means no such curve, though single readings can be large; an effect the other way counts as inactive or inconclusive.
Columns and labels:
[1] = qHTS assay to identify small molecule antagonists of the thyroid receptor (TR) signaling pathway (AID 743065); further: series mostly up to about 70 µM; nearly all actives have a fitted effect of over 55% in size
How it was run: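 Antagonism measured as loss of luciferase signal in GH3 cells stably carrying a TRE-luciferase reporter, co-treated with compound and T3 (1 nM final) for 23.5 h at 37 C. Viability was read in the same well by CellTiter-Fluor.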

[2] = tested on: thyroid hormone receptor (rat, GH3 cells); assay: qHTS assay to identify small molecule agonists of the thyroid receptor (TR) signaling pathway (AID 743066; calls by dose curve)
[3] = qHTS assay to identify small molecule antagonists of the estrogen receptor alpha (ER-alpha) signaling pathway - cell viability counter screen (AID 743074; calls by dose curve;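 further: HEK293 cells carrying ER-alpha-UAS-bla reporter stimulated with 17beta-estradiol; nearly all actives have a fitted effect of over 45% in size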)
[4] = qHTS assay to identify small molecule antagonists of the estrogen receptor alpha (ER-alpha) signaling pathway using the BG1 cell line - cell viability counter screen (AID 743081);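 further: compound given together with 17beta-estradiol as the ER stimulus; series mostly up to about 70 µM; nearly all actives have a fitted effect of over 45% in size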
[5] = molecular target: Aromatase (Homo sapiens) (UniProt P11511); assay: qHTS assay to identify aromatase inhibitors (AID 743083); further: series mostly up to about 70 µM; nearly all actives have a fitted effect of over 55% in size
[6] = qHTS assay to identify aromatase inhibitors - cell viability counter screen (AID 743084);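 further: cells stimulated with testosterone during compound exposure; nearly all actives have a fitted effect of over 55% in size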
[7] = molecular target: Aryl hydrocarbon receptor (Homo sapiens) (UniProt P35869); assay: qHTS assay to identify small molecule that activate the aryl hydrocarbon receptor (AhR) signaling pathway (AID 743085);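 further: HG2L7.5c1 human HepG2 liver cells with stably integrated DRE-driven firefly reporter; series mostly up to about 70 µM; nearly all actives have a fitted effect of over 15% in size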
How it was run: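 Luminescence read-out: ONE-Glo reagent, 30 min at room temperature, in HG2L7.5c1 HepG2 reporter cells treated 24 h at 37C. Viability was measured beforehand by CellTiter-Fluor fluorescence after 30 min at 37C.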

[8] = qHTS assay to identify small molecule that activate the aryl hydrocarbon receptor (AhR) signaling pathway - cell viability counter screen (AID 743086);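 further: HepG2 liver cells carrying the AhR DRE luciferase reporter; series mostly up to about 70 µM; nearly all actives have a fitted effect of over 45% in size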
How it was run: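 Cytotoxicity counter screen: CellTiter-Fluor signal (30 min, 37 C) in 4000 HepG2 cells/well carrying the DRE-luciferase reporter, following 24 h compound exposure at 37 C.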

[9] = molecular target: Peroxisome proliferator-activated receptor gamma (Homo sapiens) (UniProt P37231); assay: qHTS assay to identify small molecule agonists of the peroxisome proliferator-activated receptor gamma (PPARg) signaling pathway (AID 743094; active means well fitted activation curve with a large enough effect in the signal ratio in the repeat runs, not every such curve was filed as active; the % refers to the signal ratio)
How it was run: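 GeneBLAzer PPARg UAS-bla HEK293H cells were plated, rested 5 h, then exposed to compounds for 17 h at 37C. Beta-lactamase activity was read by LiveBLAzer B/G FRET substrate fluorescence after 1 h at room temperature.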

[10] = qHTS assay to identify small molecule antagonists of the peroxisome proliferator-activated receptor gamma (PPARg) signaling pathway - cell viability counter screen (AID 743194); further: nearly all actives have a fitted effect of over 55% in size
How it was run: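 Viability was measured as CellTiter-Glo luminescence in GeneBLAzer PPARg UAS-bla HEK293H cells. These cells had been exposed 17 h at 37 C to compounds together with rosiglitazone at 50 nM final, with the beta-lactamase readout taken in the same wells.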

[11] = qHTS assay for small molecule agonists of the antioxidant response element (ARE) signaling pathway (AID 743202; active means well fitted activation curve with a large enough effect in the signal ratio in the repeat runs, not every such curve was filed as active; the % refers to the signal ratio)
How it was run: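 Quantitative high-throughput format in HepG2 cells bearing an integrated ARE-beta-lactamase reporter. Compound exposure lasted 16 h at 37 C, and fluorescence was read 2 h after adding LiveBLAzer B/G substrate at room temperature.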

[12] = qHTS assay for small molecule agonists of the antioxidant response element (ARE) signaling pathway - cell viability counter screen (AID 743203; calls by dose curve; further: nearly all actives have a fitted effect of over 55% in size)
How it was run: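 ARE-bla HepG2 cells were plated, rested 5 h at 37C/5% CO2, then exposed to compounds in DMSO for 16 h. Viability was read as CellTiter-Glo luminescence after 30 min at room temperature, in the same wells as the ARE screen.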

[13] = qHTS assay for small molecule activators of the heat shock response signaling pathway - cell viability counter screen (AID 743209); further: nearly all actives have a fitted effect of over 50% in size
How it was run: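 HSE-bla HeLa cells plated overnight, then exposed to Tox21 compounds (23 nL in DMSO) for 5 h at 37 C. After the bla reporter read, CellTiter-Glo was added in the same wells and luminescence read after 30 min at room temperature.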

[14] = qHTS assay for small molecule activators of the heat shock response signaling pathway (AID 743210; active means well fitted activation curve with a large enough effect in the signal ratio in the repeat runs, with a control signal flat, not every such curve was filed as active; the % refers to the signal ratio;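 further: HeLa cells with beta-lactamase reporter driven by heat shock elements; series mostly up to about 63 µM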)
How it was run: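 HeLa HSE-bla cells, overnight plating; cpd in DMSO 5 h, 37 C; LiveBLAzer B/G FRET substrate 2.5 h RT; fluorescence intensity read.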

[15] = molecular target: Estrogen receptor (Homo sapiens) (UniProt P03372); assay: qHTS assay to identify small molecule antagonists of the estrogen receptor alpha (ER-alpha) signaling pathway (AID 743069; active means well fitted curve in the direction sought with a large enough effect in the signal ratio in the repeat runs, not every such curve was filed as active; the % refers to the signal ratio)
How it was run: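 ER-alpha-UAS-bla GripTite HEK293 line; 2% charcoal-stripped FBS overnight; plated, 4 hr 37C/5% CO2; cpd in DMSO + 17beta-estradiol, 18 hr 37C; LiveBLAzer B/G FRET substrate 2 hr RT; fluorescence intensity.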

[16] = molecular target: Estrogen receptor (Homo sapiens) (UniProt P03372); assay: qHTS assay to identify small molecule agonists of the estrogen receptor alpha (ER-alpha) signaling pathway (AID 743075; calls by dose curve;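 further: HEK293 GripTite cells with ER-alpha and UAS-driven beta-lactamase reporter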)
[17] = molecular target: Estrogen receptor (Homo sapiens) (UniProt P03372); assay: qHTS assay to identify small molecule agonists of the estrogen receptor alpha (ER-alpha) signaling pathway using the BG1 cell line (AID 743079); further: nearly all actives have a fitted effect of over 20% in size
[18] = molecular target: Peroxisome proliferator-activated receptor gamma (Homo sapiens) (UniProt P37231); assay: qHTS assay to identify small molecule antagonists of the peroxisome proliferator-activated receptor gamma (PPARg) signaling pathway (AID 743191; calls by dose curve; further: series mostly up to about 63 µM; nearly all actives have a fitted effect of over 30% in size)
How it was run: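 Beta-lactamase reporter under UAS control in HEK293H PPARg-bla cells; compound treatment 17 h at 37C. Read-out: fluorescence intensity after 1 h room-temperature incubation with LiveBLAzer B/G FRET substrate.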

Measured: Potency

Chain of Aromatase (Homo sapiens) (P11511 whole entry, looked up): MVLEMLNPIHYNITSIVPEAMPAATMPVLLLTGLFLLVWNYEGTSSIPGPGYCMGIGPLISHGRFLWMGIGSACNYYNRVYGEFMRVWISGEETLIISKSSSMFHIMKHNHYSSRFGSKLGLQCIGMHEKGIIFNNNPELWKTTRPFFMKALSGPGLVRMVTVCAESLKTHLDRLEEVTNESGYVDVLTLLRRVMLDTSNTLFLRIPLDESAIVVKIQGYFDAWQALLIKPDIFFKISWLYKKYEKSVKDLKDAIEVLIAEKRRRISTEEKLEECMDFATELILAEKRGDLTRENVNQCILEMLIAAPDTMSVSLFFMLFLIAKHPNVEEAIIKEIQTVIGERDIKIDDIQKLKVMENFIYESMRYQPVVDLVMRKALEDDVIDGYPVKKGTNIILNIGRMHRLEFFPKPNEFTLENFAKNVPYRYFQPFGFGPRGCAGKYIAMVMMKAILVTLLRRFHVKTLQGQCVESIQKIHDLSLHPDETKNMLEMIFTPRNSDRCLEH
Chain of Peroxisome proliferator-activated receptor gamma (Homo sapiens) (P37231 whole entry, looked up): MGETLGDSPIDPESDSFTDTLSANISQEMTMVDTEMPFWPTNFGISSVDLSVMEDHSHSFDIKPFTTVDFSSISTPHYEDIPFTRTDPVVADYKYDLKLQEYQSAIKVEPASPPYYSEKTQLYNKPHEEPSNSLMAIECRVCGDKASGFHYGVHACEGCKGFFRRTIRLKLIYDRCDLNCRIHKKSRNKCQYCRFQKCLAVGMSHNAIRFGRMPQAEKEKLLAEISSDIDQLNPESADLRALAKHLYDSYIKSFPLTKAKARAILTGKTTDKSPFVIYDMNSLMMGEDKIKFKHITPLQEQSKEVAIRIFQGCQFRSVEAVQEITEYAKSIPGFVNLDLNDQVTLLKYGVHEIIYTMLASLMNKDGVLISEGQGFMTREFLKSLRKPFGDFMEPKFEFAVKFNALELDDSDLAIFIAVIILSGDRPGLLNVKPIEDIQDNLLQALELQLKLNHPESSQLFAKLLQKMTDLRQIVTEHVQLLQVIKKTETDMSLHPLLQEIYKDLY
Chain of Aryl hydrocarbon receptor (Homo sapiens) (P35869 whole entry, looked up): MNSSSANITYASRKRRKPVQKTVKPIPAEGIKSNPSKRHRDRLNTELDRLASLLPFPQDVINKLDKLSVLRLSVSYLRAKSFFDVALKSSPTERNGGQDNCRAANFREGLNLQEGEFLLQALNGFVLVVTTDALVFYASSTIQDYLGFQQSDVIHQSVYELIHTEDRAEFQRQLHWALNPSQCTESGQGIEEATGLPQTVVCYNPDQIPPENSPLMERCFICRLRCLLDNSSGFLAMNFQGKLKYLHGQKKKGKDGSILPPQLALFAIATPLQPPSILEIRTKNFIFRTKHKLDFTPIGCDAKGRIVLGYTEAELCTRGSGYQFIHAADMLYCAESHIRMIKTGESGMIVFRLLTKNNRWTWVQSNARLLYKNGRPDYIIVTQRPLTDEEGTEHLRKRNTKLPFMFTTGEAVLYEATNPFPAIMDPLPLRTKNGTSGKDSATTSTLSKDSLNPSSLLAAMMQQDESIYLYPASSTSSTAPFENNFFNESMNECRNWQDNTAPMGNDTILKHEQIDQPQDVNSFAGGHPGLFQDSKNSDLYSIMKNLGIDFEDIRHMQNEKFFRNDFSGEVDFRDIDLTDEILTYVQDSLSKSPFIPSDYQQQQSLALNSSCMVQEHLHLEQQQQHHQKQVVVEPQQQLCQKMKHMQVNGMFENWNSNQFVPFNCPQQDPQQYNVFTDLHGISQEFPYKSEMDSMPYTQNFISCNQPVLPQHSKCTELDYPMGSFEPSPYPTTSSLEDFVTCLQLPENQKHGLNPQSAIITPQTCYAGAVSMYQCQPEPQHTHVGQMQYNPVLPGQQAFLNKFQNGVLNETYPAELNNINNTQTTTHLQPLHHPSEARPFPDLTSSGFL
Chain of Estrogen receptor (Homo sapiens) (P03372 whole entry, looked up): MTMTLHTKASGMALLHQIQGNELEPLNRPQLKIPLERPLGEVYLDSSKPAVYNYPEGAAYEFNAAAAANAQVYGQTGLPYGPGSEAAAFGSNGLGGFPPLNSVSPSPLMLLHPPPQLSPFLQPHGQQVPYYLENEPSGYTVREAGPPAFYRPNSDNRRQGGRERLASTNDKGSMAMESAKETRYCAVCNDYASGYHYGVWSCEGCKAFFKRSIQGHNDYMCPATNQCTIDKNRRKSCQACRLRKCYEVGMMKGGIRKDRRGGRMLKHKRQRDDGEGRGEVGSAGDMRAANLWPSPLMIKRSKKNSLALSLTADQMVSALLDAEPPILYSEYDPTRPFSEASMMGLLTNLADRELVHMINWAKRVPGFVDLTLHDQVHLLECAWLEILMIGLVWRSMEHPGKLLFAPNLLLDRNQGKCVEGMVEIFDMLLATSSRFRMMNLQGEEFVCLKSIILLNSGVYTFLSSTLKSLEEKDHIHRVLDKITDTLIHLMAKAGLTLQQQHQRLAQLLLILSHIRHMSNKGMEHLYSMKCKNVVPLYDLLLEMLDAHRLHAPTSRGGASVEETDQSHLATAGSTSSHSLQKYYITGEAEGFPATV

CCCCCCCC(=O)OCCCCCC
inactive: [1] | [2] | [3] | [4] | [5] | [6] | [7] | [8] | [9] | [10] | [11] | [12] | [13] | [14]

COc1ccc(N)c([N+](=O)[O-])c1
inactive: [1] | [2] | [3] | [4] | [5] | [6] | [7] | [9] | [10] | [12] | [13] | [14]

C/C(C=O)=C\c1ccccc1
inactive: [1] | [2] | [15] | [3] | [16] | [17] | [4] | [5] | [6] | [7] | [8] | [18] | [10] | [12] | [13]

SCCc1cnccn1
inactive: [1] | [2] | [15] | [4] | [5] | [6] | [8] | [18] | [10] | [12]

COc1ccc(C)cc1
inactive: [1] | [2] | [3] | [4] | [5] | [6] | [7] | [8] | [9] | [18] | [10] | [11] | [12] | [13]

Nc1nc(-c2ccc([N+](=O)[O-])cc2)cs1
inactive: [1] | [2] | [3] | [4] | [5] | [6] | [8] | [9] | [10] | [12] | [13] | [14]

C[C@H](CS)C(=O)N1CCC[C@H]1C(=O)O
inactive: [1] | [2] | [3] | [4] | [5] | [6] | [7] | [8] | [10] | [11] | [12] | [13] | [14]

C[C@@H]1C[C@H]2[C@@H]3CCC4=CC(=O)C=C[C@]4(C)[C@@]3(F)[C@@H](O)C[C@]2(C)[C@@]1(O)C(=O)COP(=O)(O)O
inactive: [1] | [2] | [3] | [16] | [4] | [5] | [6] | [7] | [8] | [9] | [18] | [10] | [11] | [12] | [13] | [14]

C1CCCCC1
inactive: [1] | [2] | [3] | [4] | [5] | [6] | [7] | [8] | [9] | [18] | [10] | [12] | [13] | [14]

O=[N+]([O-])c1ccc2ncccc2c1
inactive: [1] | [2] | [15] | [3] | [16] | [17] | [4] | [5] | [6] | [8] | [9] | [10] | [11] | [12] | [13] | [14]

From PubChem BioAssay (Tox21)
